According to PubChem BioAssay (NCI):
Several values for one entry are separate records, joined by “and”; a condition that tells them apart may be missing. Equal values may be shown once. The panel holds about 83,000 compounds, 20% with a hit somewhere; the sample as a whole holds those more often.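 Compound tested at a single concentration for 48 hours in 96-well plates; a percent growth value below 10 was scored as active.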 Activity calls are given as the source filed them.

test system: MCF7 breast; experiment: NCI-60 one-dose screen, 48 h (100 = growth as untreated, 0 = no growth, -100 = all killed); settings: 10 µM unless noted

| SMILES | growth |
| --- | --- |
| CCCCCCCCCCCCCC1=C(O)C(=O)C(CC2=C(O)C(=O)C(CCCCCCCCCCCCC)=C(O)C2=O)=C(O)C1=O | 2.9% [100 µM] (active) and -79.8% [100 µM] (active) |
| COc1ccc2c3c(c(=O)n(C)c2c1OC)C=CC(C)(C)O3 | 4.77% [100 µM] (active) and 0.153% [100 µM] (active) |
| CCCn1c2c(c3ccccc3c1=O)C(=O)c1ccccc1-2 | 51.4% [100 µM] (inactive) and 17.4% [100 µM] (inactive) |
| CC#CC#C/C=C1/C=CC2(CCCCO2)O1 (stereo not drawn) | 53.8% [100 µM] (inactive) and 0.753% [100 µM] (active) |
| CC(=O)O[C@@H]1C[C@@]2(C)[C@@H]3CC=C4[C@@H](C[C@H](O)C(=O)C4(C)C)[C@]3(C)C(=O)C[C@]2(C)[C@H]1[C@@](C)(O)C(=O)/C=C/C(C)(C)OC(C)=O | -52.5% [100 µM] (active) and -100% [100 µM] (active) |
| CCOC(=O)CCC(NC(=O)c1ccc(OCc2nc3cc(C(F)(F)F)ccc3nc2-c2ccccc2)cc1)C(=O)OCC (stereo not drawn) | 32% [100 µM] (inactive) and -53% [100 µM] (active) |
| CCCCOC(=O)C1CN2C(=NC1(C(F)(F)F)C(F)(F)F)Sc1ccccc12 (stereo not drawn) | 6.83% [100 µM] (active) and 25.5% [100 µM] (inactive) |
| COC(=O)C(=O)C(C(=O)C(=O)Nc1ccccc1C(=O)OC)c1nc2ccc(C(=O)c3ccccc3)cc2[nH]c1=O (stereo not drawn) | 58.7% [100 µM] (inactive) and 7.77% [100 µM] (active) |
